Results reported in PMC7862700, “An all-to-all approach to the identification of sequence-specific readers for epigenetic DNA modifications on cytosine”.

Tests used:
Assay in all cases: DAPPL (digital affinity profiling via proximity ligation, sequencing); 10 mM Tris-HCl pH 7.5, 50 mM NaCl, 1 mM DTT, 4% glycerol, room temperature, 30 min; GST-TFs on glutathione beads, 16-mer random dsDNA library, 0.1% formaldehyde crosslink after washing; high values mean tight binding
[1] = target: T1, FLI1 (Homo sapiens, UniProt Q01543 1-452); conditions: protein: recombinant; tags: N-terminal GST; dsDNA, one strand shown
T1 sequence: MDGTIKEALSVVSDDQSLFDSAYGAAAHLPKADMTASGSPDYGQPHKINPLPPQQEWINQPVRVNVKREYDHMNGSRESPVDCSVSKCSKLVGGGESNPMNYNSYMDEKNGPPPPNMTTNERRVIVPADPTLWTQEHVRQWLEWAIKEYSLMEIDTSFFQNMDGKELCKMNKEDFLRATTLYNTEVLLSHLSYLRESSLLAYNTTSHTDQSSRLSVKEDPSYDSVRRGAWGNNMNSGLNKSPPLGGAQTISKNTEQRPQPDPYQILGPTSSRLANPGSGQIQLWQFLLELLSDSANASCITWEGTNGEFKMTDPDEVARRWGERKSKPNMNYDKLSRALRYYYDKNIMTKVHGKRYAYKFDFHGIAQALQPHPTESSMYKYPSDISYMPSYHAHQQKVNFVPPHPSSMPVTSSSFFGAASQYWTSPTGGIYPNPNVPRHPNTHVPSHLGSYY
In short: (§1)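 Human transcription factors were made in yeast as GST fusions, captured on glutathione beads and barcoded with DNA. With a tag-only sample included, the pool was incubated with 200 nmole of a random double-stranded 16-mer DNA library in Tris/NaCl/DTT/glycerol buffer at room temperature for 30 min, then crosslinked with 0.1% formaldehyde after washing, ligated by proximity, amplified and sequenced. For binding signal, each hexamer's read frequency for a factor is divided by its frequency for the tag-only sample.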

[2] = target: T2, ELK1 (Homo sapiens, UniProt P19419 1-428); conditions: protein: recombinant; tags: N-terminal GST; dsDNA, one strand shown
T2 sequence: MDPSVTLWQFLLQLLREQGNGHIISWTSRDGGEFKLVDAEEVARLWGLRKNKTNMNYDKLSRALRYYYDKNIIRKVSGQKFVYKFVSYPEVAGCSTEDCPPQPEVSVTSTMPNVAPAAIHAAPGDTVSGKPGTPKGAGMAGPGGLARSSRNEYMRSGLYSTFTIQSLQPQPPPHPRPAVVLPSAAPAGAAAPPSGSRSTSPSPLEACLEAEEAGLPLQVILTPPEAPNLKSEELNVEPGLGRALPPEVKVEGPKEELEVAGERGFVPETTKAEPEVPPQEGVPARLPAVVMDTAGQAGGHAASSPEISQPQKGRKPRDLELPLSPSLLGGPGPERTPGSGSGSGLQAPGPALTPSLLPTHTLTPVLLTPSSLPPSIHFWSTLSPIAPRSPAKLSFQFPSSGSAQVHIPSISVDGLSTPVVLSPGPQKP
In short: as §1

[3] = target: T3, GABPA (Homo sapiens, UniProt Q06546 1-454); conditions: protein: recombinant; tags: N-terminal GST; dsDNA, one strand shown
T3 sequence: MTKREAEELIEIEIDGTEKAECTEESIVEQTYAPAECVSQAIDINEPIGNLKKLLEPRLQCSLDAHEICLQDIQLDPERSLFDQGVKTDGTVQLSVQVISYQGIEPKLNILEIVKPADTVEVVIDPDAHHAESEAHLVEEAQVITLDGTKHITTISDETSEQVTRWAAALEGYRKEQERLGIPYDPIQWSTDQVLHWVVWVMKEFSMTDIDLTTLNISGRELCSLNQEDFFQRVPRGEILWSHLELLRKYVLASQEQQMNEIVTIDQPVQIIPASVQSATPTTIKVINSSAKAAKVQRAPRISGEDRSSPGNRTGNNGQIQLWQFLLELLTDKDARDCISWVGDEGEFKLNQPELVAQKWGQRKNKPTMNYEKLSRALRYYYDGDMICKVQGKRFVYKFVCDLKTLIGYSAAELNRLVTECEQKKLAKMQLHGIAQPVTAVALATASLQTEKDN
In short: as §1

[4] = target: T4, ERG (Homo sapiens, UniProt P11308 1-479); conditions: protein: recombinant; tags: N-terminal GST; dsDNA, one strand shown
T4 sequence: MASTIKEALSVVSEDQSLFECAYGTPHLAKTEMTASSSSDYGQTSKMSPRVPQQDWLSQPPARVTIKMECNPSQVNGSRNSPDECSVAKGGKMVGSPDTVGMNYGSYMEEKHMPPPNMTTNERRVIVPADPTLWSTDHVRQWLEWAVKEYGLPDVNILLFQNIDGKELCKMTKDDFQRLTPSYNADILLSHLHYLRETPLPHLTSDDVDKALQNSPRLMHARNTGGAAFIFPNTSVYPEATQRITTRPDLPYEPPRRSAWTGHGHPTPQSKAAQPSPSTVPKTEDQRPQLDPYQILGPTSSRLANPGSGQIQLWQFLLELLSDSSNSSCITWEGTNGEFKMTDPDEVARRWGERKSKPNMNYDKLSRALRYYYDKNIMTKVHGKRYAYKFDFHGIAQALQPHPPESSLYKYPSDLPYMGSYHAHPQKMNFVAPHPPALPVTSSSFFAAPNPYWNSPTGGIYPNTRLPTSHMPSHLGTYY
In short: as §1

[5] = target: ELF1 (Homo sapiens, UniProt P32519 1-619); conditions: protein: recombinant; tags: N-terminal GST; dsDNA, one strand shown
In short: as §1

[6] = target: T5, EHF (Homo sapiens, UniProt Q9NZC4 1-300); conditions: protein: recombinant; tags: N-terminal GST; dsDNA, one strand shown
T5 sequence: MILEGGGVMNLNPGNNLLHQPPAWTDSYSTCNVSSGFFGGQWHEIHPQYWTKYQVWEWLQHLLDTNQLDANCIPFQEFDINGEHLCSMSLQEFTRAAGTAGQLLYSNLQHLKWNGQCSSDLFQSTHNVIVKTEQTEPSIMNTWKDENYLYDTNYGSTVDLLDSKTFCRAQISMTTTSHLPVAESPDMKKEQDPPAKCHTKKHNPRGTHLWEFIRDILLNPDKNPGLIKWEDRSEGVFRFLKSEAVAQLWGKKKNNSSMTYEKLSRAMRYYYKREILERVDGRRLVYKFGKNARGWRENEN
In short: as §1

[7] = target: SPI1 (Homo sapiens, UniProt P17947 1-270); conditions: protein: recombinant; tags: N-terminal GST; dsDNA, one strand shown
In short: as §1

[8] = target: SPIB (Homo sapiens, UniProt Q01892 1-262); conditions: protein: recombinant; tags: N-terminal GST; dsDNA, one strand shown
In short: as §1

[9] = target: T6, ELK3 (Homo sapiens, UniProt P41970 1-407); conditions: protein: recombinant; tags: N-terminal GST; dsDNA, one strand shown
T6 sequence: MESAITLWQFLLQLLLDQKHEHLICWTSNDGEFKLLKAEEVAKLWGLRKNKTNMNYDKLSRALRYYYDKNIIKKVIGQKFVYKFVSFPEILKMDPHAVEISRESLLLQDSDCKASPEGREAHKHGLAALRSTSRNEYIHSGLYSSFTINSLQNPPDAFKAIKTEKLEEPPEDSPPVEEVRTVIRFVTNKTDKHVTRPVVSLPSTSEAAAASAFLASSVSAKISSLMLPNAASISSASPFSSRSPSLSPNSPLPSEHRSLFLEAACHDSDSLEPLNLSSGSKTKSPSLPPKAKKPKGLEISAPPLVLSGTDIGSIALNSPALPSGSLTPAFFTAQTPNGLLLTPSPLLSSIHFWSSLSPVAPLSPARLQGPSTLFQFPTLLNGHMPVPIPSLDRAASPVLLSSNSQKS
In short: as §1

[10] = target: T7, FEV (Homo sapiens, UniProt Q99581 1-238); conditions: protein: recombinant; tags: N-terminal GST; dsDNA, one strand shown
T7 sequence: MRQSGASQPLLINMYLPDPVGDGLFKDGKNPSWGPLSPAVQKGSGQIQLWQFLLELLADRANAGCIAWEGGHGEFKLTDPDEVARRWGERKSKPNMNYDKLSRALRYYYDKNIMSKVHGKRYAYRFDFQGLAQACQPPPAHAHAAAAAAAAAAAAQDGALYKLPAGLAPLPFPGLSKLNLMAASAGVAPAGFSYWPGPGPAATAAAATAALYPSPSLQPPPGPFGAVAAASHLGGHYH
In short: as §1

[11] = target: ETV5 (Homo sapiens, UniProt P41161 1-510); conditions: protein: recombinant; tags: N-terminal GST; dsDNA, one strand shown
In short: as §1

[12] = target: HSF1 (Homo sapiens, UniProt Q00613 1-529); conditions: protein: recombinant; tags: N-terminal GST; chain copies: 3; dsDNA, one strand shown
In short: as §1

[13] = target: T8, SPIC (Homo sapiens, UniProt Q8N5J4 1-248); conditions: protein: recombinant; tags: N-terminal GST; dsDNA, one strand shown
T8 sequence: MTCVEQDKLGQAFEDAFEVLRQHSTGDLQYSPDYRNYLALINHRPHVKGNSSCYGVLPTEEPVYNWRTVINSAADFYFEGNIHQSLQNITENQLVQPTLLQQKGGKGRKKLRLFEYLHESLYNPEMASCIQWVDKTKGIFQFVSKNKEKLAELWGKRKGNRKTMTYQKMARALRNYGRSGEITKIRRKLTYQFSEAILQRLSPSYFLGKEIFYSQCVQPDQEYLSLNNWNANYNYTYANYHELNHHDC
In short: as §1

[14] = target: ELF4 (Homo sapiens, UniProt Q99607 1-663); conditions: protein: recombinant; tags: N-terminal GST; dsDNA, one strand shown
In short: as §1

[15] = target: T9, ELK4 (Homo sapiens, UniProt P28324-2 1-405); conditions: protein: recombinant; tags: N-terminal GST; dsDNA, one strand shown
T9 sequence: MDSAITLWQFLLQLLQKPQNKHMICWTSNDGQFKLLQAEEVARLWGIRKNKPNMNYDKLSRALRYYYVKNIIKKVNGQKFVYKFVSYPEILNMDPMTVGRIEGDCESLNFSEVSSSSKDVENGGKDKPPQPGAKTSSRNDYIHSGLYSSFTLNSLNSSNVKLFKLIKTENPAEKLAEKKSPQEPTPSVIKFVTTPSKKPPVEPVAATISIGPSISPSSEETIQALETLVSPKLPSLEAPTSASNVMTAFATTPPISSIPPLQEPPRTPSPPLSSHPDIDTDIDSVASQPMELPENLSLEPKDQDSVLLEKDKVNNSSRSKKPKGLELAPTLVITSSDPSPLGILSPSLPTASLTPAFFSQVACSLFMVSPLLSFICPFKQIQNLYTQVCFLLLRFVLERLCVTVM
In short: as §1

[16] = target: T10, ETV2 (Homo sapiens, UniProt O00321 1-342); conditions: protein: recombinant; tags: N-terminal GST; dsDNA, one strand shown
T10 sequence: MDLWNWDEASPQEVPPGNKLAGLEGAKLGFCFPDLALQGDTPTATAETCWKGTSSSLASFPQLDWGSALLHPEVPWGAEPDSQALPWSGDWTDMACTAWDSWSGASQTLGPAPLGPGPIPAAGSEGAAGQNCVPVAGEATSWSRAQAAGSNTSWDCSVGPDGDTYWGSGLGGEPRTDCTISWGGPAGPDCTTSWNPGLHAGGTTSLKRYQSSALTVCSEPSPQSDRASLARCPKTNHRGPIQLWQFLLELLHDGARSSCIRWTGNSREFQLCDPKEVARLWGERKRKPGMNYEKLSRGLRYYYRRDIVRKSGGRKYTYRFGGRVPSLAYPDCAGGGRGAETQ
In short: as §1

[17] = target: T11, ELF3 (Homo sapiens, UniProt P78545 1-371); conditions: protein: recombinant; tags: N-terminal GST; dsDNA, one strand shown
T11 sequence: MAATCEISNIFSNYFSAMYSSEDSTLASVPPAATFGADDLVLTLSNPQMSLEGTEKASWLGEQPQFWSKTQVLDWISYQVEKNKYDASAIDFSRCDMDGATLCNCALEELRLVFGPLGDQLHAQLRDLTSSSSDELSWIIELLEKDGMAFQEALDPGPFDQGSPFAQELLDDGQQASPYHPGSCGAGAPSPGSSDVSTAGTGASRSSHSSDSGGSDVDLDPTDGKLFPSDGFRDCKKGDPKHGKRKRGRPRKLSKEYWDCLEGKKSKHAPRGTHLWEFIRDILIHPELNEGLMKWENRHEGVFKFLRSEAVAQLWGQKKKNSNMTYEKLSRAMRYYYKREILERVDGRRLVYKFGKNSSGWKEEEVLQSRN
In short: as §1

[18] = target: CRX (Homo sapiens, UniProt O43186 1-299); conditions: protein: recombinant; tags: N-terminal GST; dsDNA, one strand shown
In short: as §1

[19] = target: ETV1 (Homo sapiens, UniProt P50549 1-477); conditions: protein: recombinant; tags: N-terminal GST; dsDNA, one strand shown
In short: as §1

ETV1, sequence (P50549 whole entry): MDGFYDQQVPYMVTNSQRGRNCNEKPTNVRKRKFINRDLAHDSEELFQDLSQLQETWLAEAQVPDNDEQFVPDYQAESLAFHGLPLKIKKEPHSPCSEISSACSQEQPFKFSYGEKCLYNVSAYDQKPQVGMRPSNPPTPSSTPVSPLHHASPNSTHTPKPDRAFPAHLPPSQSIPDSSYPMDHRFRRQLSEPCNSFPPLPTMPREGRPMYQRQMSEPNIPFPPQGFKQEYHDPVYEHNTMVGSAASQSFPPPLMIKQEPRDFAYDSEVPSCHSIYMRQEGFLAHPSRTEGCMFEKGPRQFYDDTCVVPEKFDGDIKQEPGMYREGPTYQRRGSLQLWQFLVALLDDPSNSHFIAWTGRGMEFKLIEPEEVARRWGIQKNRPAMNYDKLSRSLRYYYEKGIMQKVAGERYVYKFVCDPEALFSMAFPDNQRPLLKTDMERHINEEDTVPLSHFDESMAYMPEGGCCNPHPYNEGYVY
CRX, sequence (O43186 whole entry): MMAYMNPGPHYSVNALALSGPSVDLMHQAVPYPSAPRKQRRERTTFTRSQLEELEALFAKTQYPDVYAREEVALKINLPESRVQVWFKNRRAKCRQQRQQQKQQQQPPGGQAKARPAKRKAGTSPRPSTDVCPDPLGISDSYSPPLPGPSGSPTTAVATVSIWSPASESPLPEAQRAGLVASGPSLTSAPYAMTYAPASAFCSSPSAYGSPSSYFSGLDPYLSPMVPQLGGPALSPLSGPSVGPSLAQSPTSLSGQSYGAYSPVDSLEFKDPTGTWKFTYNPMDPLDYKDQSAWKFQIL
ELF1, sequence (P32519 whole entry): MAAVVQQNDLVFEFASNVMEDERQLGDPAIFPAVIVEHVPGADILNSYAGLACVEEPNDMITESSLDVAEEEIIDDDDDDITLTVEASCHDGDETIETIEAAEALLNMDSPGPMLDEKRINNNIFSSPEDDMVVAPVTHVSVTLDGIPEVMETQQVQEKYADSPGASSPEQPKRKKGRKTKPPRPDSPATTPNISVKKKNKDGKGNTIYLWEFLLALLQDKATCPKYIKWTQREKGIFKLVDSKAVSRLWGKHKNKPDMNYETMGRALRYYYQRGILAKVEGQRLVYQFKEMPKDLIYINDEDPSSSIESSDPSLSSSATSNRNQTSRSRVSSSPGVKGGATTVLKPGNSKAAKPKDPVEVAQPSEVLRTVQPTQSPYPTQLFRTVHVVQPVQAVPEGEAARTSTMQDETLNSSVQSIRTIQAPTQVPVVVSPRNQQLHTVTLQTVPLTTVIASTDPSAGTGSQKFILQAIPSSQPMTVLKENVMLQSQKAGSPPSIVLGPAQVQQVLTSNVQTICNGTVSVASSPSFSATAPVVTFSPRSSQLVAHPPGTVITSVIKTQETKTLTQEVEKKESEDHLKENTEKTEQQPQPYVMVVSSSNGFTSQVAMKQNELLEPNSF
ELF4, sequence (Q99607 whole entry): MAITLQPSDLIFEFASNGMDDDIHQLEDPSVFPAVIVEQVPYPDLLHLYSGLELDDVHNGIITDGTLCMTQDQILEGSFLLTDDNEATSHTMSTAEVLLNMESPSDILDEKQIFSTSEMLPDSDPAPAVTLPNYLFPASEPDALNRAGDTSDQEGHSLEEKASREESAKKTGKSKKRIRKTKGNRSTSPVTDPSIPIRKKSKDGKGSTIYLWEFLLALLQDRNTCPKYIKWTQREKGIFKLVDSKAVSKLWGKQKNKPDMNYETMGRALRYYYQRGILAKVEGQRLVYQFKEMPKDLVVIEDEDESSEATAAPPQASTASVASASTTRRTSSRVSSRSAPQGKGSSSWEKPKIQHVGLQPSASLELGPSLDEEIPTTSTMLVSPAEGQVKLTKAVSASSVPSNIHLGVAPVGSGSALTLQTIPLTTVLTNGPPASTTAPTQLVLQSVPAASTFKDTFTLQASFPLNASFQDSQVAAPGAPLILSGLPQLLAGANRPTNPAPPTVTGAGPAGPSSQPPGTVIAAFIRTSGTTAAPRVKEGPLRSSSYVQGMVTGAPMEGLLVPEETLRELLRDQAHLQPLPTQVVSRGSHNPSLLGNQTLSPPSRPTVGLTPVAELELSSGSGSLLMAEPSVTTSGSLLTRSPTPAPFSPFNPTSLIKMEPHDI
HSF1, sequence (Q00613 whole entry): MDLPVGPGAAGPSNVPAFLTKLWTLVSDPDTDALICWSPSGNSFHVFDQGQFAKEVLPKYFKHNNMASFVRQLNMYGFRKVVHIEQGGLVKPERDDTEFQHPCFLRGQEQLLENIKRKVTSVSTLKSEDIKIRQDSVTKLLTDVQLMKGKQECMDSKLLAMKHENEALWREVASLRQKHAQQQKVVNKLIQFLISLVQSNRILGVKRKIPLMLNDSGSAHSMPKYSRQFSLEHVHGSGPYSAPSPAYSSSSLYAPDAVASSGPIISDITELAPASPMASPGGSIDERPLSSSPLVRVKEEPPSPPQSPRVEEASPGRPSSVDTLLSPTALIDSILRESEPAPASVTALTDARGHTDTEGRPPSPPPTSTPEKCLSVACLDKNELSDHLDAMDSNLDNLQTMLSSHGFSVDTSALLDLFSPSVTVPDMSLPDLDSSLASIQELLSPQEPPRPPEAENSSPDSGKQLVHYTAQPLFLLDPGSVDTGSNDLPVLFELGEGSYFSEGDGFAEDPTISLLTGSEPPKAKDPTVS
ETV5, sequence (P41161 whole entry): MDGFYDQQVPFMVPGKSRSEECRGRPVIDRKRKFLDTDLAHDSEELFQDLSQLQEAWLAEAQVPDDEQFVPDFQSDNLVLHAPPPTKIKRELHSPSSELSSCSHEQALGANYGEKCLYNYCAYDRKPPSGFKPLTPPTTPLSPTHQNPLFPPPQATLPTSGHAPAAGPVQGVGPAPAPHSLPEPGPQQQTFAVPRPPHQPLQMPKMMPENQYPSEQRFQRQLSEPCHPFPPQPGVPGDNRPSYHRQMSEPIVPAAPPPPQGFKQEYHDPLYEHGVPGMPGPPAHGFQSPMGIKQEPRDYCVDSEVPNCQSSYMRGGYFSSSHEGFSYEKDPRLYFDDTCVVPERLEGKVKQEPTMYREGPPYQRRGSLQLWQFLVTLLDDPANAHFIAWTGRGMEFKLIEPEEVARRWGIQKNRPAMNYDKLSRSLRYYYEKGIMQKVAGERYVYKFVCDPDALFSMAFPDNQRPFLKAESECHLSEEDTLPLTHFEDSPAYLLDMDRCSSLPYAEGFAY
SPIB, sequence (Q01892 whole entry): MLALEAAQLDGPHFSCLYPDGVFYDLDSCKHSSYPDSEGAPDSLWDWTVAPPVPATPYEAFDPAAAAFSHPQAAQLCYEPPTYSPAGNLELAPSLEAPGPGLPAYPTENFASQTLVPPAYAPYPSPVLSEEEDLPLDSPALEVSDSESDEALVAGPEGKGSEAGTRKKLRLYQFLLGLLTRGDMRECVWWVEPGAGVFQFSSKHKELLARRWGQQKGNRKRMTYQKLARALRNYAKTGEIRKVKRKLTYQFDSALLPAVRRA

What does the source list for TTACTC?
binding signal [1]: 1.31 fold enrichment (6-mer frequency, TF over GST control); binding signal [2]: 1.24 fold enrichment (6-mer frequency, TF over GST control); binding signal [3]: 1.26 fold enrichment (6-mer frequency, TF over GST control); binding signal [4]: 1.19 fold enrichment (6-mer frequency, TF over GST control); binding signal [5]: 1.24 fold enrichment (6-mer frequency, TF over GST control); binding signal [6]: 1.34 fold enrichment (6-mer frequency, TF over GST control); binding signal [7]: 1.32 fold enrichment (6-mer frequency, TF over GST control); binding signal [8]: 1.24 fold enrichment (6-mer frequency, TF over GST control); binding signal [9]: 1.26 fold enrichment (6-mer frequency, TF over GST control); binding signal [10]: 1.21 fold enrichment (6-mer frequency, TF over GST control); binding signal [11]: 1.24 fold enrichment (6-mer frequency, TF over GST control); binding signal [12]: 1.49 fold enrichment (6-mer frequency, TF over GST control); binding signal [13]: 1.24 fold enrichment (6-mer frequency, TF over GST control); binding signal [14]: 1.29 fold enrichment (6-mer frequency, TF over GST control); binding signal [15]: 1.34 fold enrichment (6-mer frequency, TF over GST control); binding signal [16]: 1.37 fold enrichment (6-mer frequency, TF over GST control); binding signal [17]: 1.43 fold enrichment (6-mer frequency, TF over GST control); binding signal [18]: 1.91 fold enrichment (6-mer frequency, TF over GST control); binding signal [19]: 1.32 fold enrichment (6-mer frequency, TF over GST control)
